The campaign covered roughly 1,400 compounds. About 350 (25%) were called active. Another 2% or so got no clear call; they are omitted. No rule for the calls is given here. Not all results are given here. Entries with a potency or affinity are not part of this list.
Experiment: C. difficile growth inhibition, confirmation, 4-point retest (AID 1224921);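 also: plate controls were DMSO wells for no effect and levofloxacin 16 µg/mL wells for full effect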
Details: Clostridioides difficile clinical isolate growth, OD600, 24 h, hits give low values; at 30 µM unless noted

Max activity, inactive:
CNC[C@@H]1Oc2ncc(-c3ccc(OC)cc3)cc2C(=O)N([C@@H](C)CO)C[C@@H]1C 20.8%
COc1cccc(-c2ccc3c(c2)O[C@@H](CN(C)Cc2cccnc2)[C@H](C)CN([C@@H](C)CO)S3(=O)=O)c1 12.1%
Cc1ccccc1-c1ccc2c(c1)O[C@H](CN(C)Cc1ccncc1)[C@H](C)CN([C@H](C)CO)S2(=O)=O 50.8%
CO[C@H]1CN(C)C(=O)c2cc(NS(=O)(=O)c3ccc(Cl)cc3)ccc2OC[C@H](C)N(C(=O)NC(C)C)C[C@@H]1C -13.3% [at 8 µM]
O=C(C[C@@H]1C[C@@H]2c3cc(NC(=O)Nc4ccc(C(F)(F)F)cc4)ccc3O[C@@H]2[C@H](CO)O1)NC1CCCCC1 -10.2% [at 0.5 µM]
N#C[C@@H]1[C@@H](c2ccc(/C=C/c3ccccc3)cc2)[C@@H](CO)N1C(=O)C1CC1 27%
C[C@@H]1CN([C@@H](C)CO)C(=O)c2c(c3ccccc3n2C)-c2ccccc2CO[C@@H]1CN(C)C(=O)c1ccncc1 29.1%
COc1ccc(CN(C)C[C@@H]2OCCCC[C@H](C)Oc3ccc(NC(=O)Nc4ccc5c(c4)OCO5)cc3C(=O)N([C@H](C)CO)C[C@@H]2C)cc1 14.8%
CCCC(=O)Nc1ccc2c(c1)OC[C@@H](C)N(C(=O)c1ccccc1F)C[C@@H](C)[C@@H](OC)CN(C)C2=O 9.79%
Cc1ccccc1-c1ccc2c(c1)O[C@@H](CN(C)Cc1ccncc1)[C@H](C)CN([C@H](C)CO)S2(=O)=O 48.1%
CCCN(C)C[C@H]1OCCCC[C@@H](C)Oc2ccc(NC(=O)Nc3ccc(C(F)(F)F)cc3)cc2C(=O)N([C@H](C)CO)C[C@H]1C -43.7%
CCCN(C)C[C@H]1OCCCC[C@H](C)Oc2ccc(NC(=O)Nc3ccc(C(F)(F)F)cc3)cc2C(=O)N([C@@H](C)CO)C[C@H]1C 28.8% [at 8 µM]
CCCN(C)C[C@H]1OCCCC[C@H](C)Oc2ccc(NC(=O)Nc3ccc4c(c3)OCO4)cc2C(=O)N([C@@H](C)CO)C[C@@H]1C 8.67%
CCCN(C)C[C@@H]1OCCCC[C@@H](C)Oc2ccc(NC(=O)Nc3ccc(C(F)(F)F)cc3)cc2C(=O)N([C@H](C)CO)C[C@@H]1C 16.3% [at 8 µM]
CC(C)NC(=O)N[C@@H]1CC[C@H](CC(=O)NCCCN(C)C)O[C@@H]1CO -13.1%
C[C@@H]1CN([C@H](C)CO)S(=O)(=O)c2ccc(C#CC3CCCC3)cc2O[C@@H]1CN(C)Cc1cccnc1 27.7%
CCCC#Cc1ccc2c(c1)O[C@@H](CN(C)Cc1ccncc1)[C@@H](C)CN([C@@H](C)CO)S2(=O)=O -13.3% [at 8 µM]
CO[C@@H]1CN(C)C(=O)c2cc(NC(=O)c3cnccn3)ccc2OC[C@@H](C)N(CCC(F)(F)F)C[C@H]1C -9.07% [at 35 µM]
CCCNC(=O)Nc1ccc2c(c1)OC[C@H](C)N(Cc1ccccc1)C[C@@H](C)[C@@H](OC)CN(C)C2=O 27.8% [at 8 µM]
CNC[C@H]1Oc2ncc(-c3ccc(OC)cc3)cc2C(=O)N([C@H](C)CO)C[C@@H]1C 27.6%
CO[C@H]1CN(C)C(=O)c2cc(NC(=O)c3ccccc3)ccc2OC[C@H](C)N(C)C[C@H]1C -10.6% [at 1.95 µM]
CO[C@H]1CN(C)C(=O)c2ccc(NS(=O)(=O)c3ccccc3C)cc2OC[C@@H](C)N(S(C)(=O)=O)C[C@@H]1C 15%
C[C@@H]1CN([C@@H](C)CO)S(=O)(=O)c2ccc(C#CC3CCCC3)cc2O[C@@H]1CN(C)Cc1cccnc1 -18.2% [at 1.95 µM]
C[C@@H]1CCCCO[C@@H](CN(C)Cc2ccccc2)[C@H](C)CN([C@@H](C)CO)C(=O)c2cc(NC(=O)Nc3ccc(C(F)(F)F)cc3)ccc2O1 26.5% [at 1.95 µM]
C[C@@H]1CCCCO[C@H](CN(C)Cc2ccccc2)[C@@H](C)CN([C@H](C)CO)C(=O)c2cc(NC(=O)Nc3ccc(C(F)(F)F)cc3)ccc2O1 19.2% [at 8 µM]
CO[C@@H]1CN(C)C(=O)c2cc(NC(=O)NC3CCCCC3)ccc2OC[C@@H](C)N(CCc2ccccc2)C[C@@H]1C 17.7% [at 8 µM]
C[C@H](CO)N1C[C@H](C)[C@H](CN(C)Cc2ccc(-c3ccccc3)cc2)Oc2ncc(C#C[C@@H](C)O)cc2C1=O 17.2%
CO[C@@H]1CN(C)C(=O)c2ccc(NC(=O)c3ccc(Oc4ccccc4)cc3)cc2OC[C@@H](C)NC[C@H]1C -19.3% [at 2.1 µM]
CC(C)CC#Cc1ccc2c(c1)O[C@@H](CN(C)Cc1cccnc1)[C@@H](C)CN([C@H](C)CO)S2(=O)=O 41.2%
C[C@@H]1CCCCO[C@H](CN(C)Cc2ccccc2)[C@H](C)CN([C@@H](C)CO)C(=O)c2cc(NC(=O)Nc3ccc(C(F)(F)F)cc3)ccc2O1 26.5% [at 1.95 µM]
C[C@H](CO)N1C[C@H](C)[C@H](CN(C)Cc2ccccc2)OCCCC[C@H](C)Oc2ccc(NC(=O)Nc3ccc(F)cc3)cc2C1=O 37.9%
CC(C)C#Cc1ccc2c(c1)O[C@H](CN(C)Cc1ccncc1)[C@H](C)CN([C@H](C)CO)S2(=O)=O 8.71%
CCCNC(=O)Nc1ccc2c(c1)C(=O)N(C)C[C@H](OC)[C@@H](C)CN(Cc1ccccc1)[C@H](C)CO2 17.2%
COc1ccc(NC(=O)Nc2cccc3c2O[C@@H](CN(C)C(=O)NC2CCCCC2)[C@H](C)CN([C@H](C)CO)C3=O)cc1 7.41%
O=C(C[C@@H]1C[C@@H]2c3cc(NC(=O)CC4CC4)ccc3O[C@@H]2[C@H](CO)O1)NCCc1ccccc1 -14.8%
CCC(=O)Nc1ccc2c(c1)C(=O)N(C)[C@@H]1CC[C@H](CC(=O)NCc3ccc(OC)cc3)O[C@@H]1CO2 -3.51% [at 1.95 µM]
CC(C)NC(=O)N(C)C[C@H]1Oc2cc(C#Cc3ccc(F)cc3)ccc2S(=O)(=O)N([C@@H](C)CO)C[C@@H]1C 24.4%
C[C@@H]1CN([C@H](C)CO)C(=O)c2cccc(NS(C)(=O)=O)c2O[C@H]1CN(C)Cc1ccccc1 32.7%
CO[C@@H]1CN(C)C(=O)c2cc(NC(=O)c3ccccc3)ccc2OC[C@H](C)N(CC2CC2)C[C@@H]1C 19.6%
COc1cccc(C(=O)Nc2ccc3c(c2)OC[C@@H](C)N(C(=O)C2CCCC2)C[C@H](C)[C@H](OC)CN(C)C3=O)c1 7.82%
CCCC(=O)Nc1ccc2c(c1)C(=O)N(C)C[C@@H](OC)[C@@H](C)CN(Cc1ccccc1)[C@@H](C)CO2 9.16%
CCCNC(=O)N(C)C[C@@H]1Oc2cc(C#Cc3cccc(F)c3)ccc2S(=O)(=O)N([C@H](C)CO)C[C@H]1C 64.3%
O=C(Nc1cc(F)ccc1F)N[C@H]1CC[C@@H](CC(=O)N2CCc3ccccc3C2)O[C@@H]1CO 31.4%
CO[C@H]1CN(C)C(=O)c2cc(NS(=O)(=O)c3cccc(F)c3)ccc2OC[C@H](C)N(Cc2cc(F)ccc2F)C[C@@H]1C -7.26% [at 8 µM]
CCCN1C[C@@H](C)[C@H](OC)CN(C)C(=O)c2cc(NC(=O)CC)ccc2OC[C@@H]1C -10.1%
COc1ccc(NC(=O)Nc2ccc3c(c2)[C@H]2C[C@H](CC(=O)NCc4ccccc4F)O[C@@H](CO)[C@H]2O3)cc1 -14.5% [at 8 µM]
C[C@H]1CN([C@@H](C)CO)C(=O)c2cccc(NC(=O)NC3CCCCC3)c2O[C@H]1CN(C)C(=O)Nc1ccc(C(F)(F)F)cc1 17.7% [at 7.5 µM]
CO[C@@H]1CN(C)C(=O)c2ccc(NC(=O)C3CC3)cc2OC[C@H](C)N(Cc2cncnc2)C[C@@H]1C -6.19% [at 1.95 µM]
CO[C@H]1CN(C)C(=O)c2ccc(NC(=O)C3CC3)cc2OC[C@H](C)N(Cc2cncnc2)C[C@@H]1C -11.8%
CO[C@H]1CN(C)C(=O)c2ccc(NC(C)=O)cc2OC[C@@H](C)N(Cc2cc(F)ccc2F)C[C@H]1C -8.57% [at 1.95 µM]
CCCNC(=O)Nc1ccc2c(c1)OC[C@@H](C)N(Cc1ccccc1)C[C@H](C)[C@H](OC)CN(C)C2=O 33.5%
CCS(=O)(=O)Nc1ccc2c(c1)C(=O)N(C)C[C@H](OC)[C@H](C)CN(CC1CCCC1)[C@H](C)CO2 -9.54% [at 1.95 µM]
C[C@@H]1CN([C@@H](C)CO)C(=O)Cc2cc(NC(=O)CCCN(C)C)ccc2O[C@H]1CN(C)Cc1ccc(Oc2ccccc2)cc1 12.2% [at 8 µM]
C[C@H](CO)N1C[C@H](C)[C@@H](CN(C)Cc2ccccc2)Oc2ccc(NC(=O)Nc3cccc4ccccc34)cc2CC1=O 21.6%
CC(C)NC(=O)Nc1ccc2c(c1)CC(=O)N([C@@H](C)CO)C[C@@H](C)[C@@H](CN(C)Cc1ccc(-c3ccccc3)cc1)O2 42.2%
C[C@@H]1CN([C@H](C)CO)C(=O)Cc2cc(NC(=O)Nc3cccc4ccccc34)ccc2O[C@H]1CN(C)Cc1ccccc1 31.3% [at 8 µM]
C[C@@H]1CN([C@@H](C)CO)C(=O)Cc2cc(NC(=O)Nc3ccc(C(F)(F)F)cc3)ccc2O[C@@H]1CN(C)Cc1ccccc1 36.8% [at 35 µM]
C[C@@H]1CN([C@@H](C)CO)C(=O)Cc2cc(NC(=O)Nc3cccc4ccccc34)ccc2O[C@H]1CN(C)Cc1ccccc1 34.5%

Source: PubChem BioAssay AID1224921 (Broad Institute, 2016)
